According to the supplement of paper PMC8728848:
Many of the other results were omitted from the sample, so the strongest signals are more common in it than they were.

What was measured:
Assay in all cases: glycan array binding signal (z-score within array); higher = stronger binding
Conditions in all cases: glycan notation: IUPAC condensed, linker removed
[1] = molecular target: Fuc(a1-2)Gal(b1-3)[Fuc(a1-4)]GlcNAc(b1-2)Man(a1-3)[Fuc(a1-2)Gal(b1-3)[Fuc(a1-4)]GlcNAc(b1-2)Man(a1-3)]Man(b1-4)GlcNAc(b1-4)GlcNAc
Procedure, shortened: (§1)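 Glycan array data came from 3228 arrays in the Consortium for Functional Glycomics database, and only arrays with an available protein sequence were kept. Glycan names were put into IUPAC-condensed notation, and columns mapping to the same glycan were averaged. The binding signal is a within-array Z-score, averaged across arrays of one protein sequence run at different concentrations or buffers and across linkers. A negative Z-score can be read as non-binding.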

[2] = molecular target: Fuc(a1-2)Gal(b1-4)GlcNAc(b1-2)Man(a1-3)[Fuc(a1-2)Gal(b1-4)GlcNAc(b1-2)Man(a1-6)]Man(b1-4)GlcNAc(b1-4)[Fuc(a1-6)]GlcNAc
Procedure, shortened: as §1

[3] = molecular target: Fuc(a1-2)Gal(b1-4)GlcNAc(b1-2)[Fuc(a1-2)Gal(b1-4)GlcNAc(b1-4)]Man(a1-3)[Fuc(a1-2)Gal(b1-4)GlcNAc(b1-2)Man(a1-6)]Man(b1-4)GlcNAc(b1-4)GlcNAc
Procedure, shortened: as §1

[4] = molecular target: Fuc(a1-2)Gal(b1-4)GlcNAc(b1-3)[Fuc(a1-2)Gal(b1-4)GlcNAc(b1-6)]GalNAc
Procedure, shortened: as §1

[5] = molecular target: Fuc(a1-2)Gal6S(b1-3)GlcNAc6S
Procedure, shortened: as §1

[6] = molecular target: Fuc(a1-2)[Gal(a1-3)]Gal(b1-3)GalNAc
Procedure, shortened: as §1

[7] = molecular target: Fuc(a1-2)[Gal(a1-3)]Gal(b1-4)GlcNAc(b1-3)[Fuc(a1-2)[Gal(a1-3)]Gal(b1-4)GlcNAc(b1-6)]GalNAc
Procedure, shortened: as §1

[8] = molecular target: Fuc(a1-2)[GalNAc(a1-3)]Gal(b1-3)GalNAc(a1-3)[Fuc(a1-2)]Gal(b1-4)GlcNAc
Procedure, shortened: as §1

[9] = molecular target: Fuc(a1-2)[GalNAc(a1-3)]Gal(b1-3)GalNAc(b1-3)Gal(a1-4)Gal(b1-4)Glc
Procedure, shortened: as §1

[10] = molecular target: Fuc(a1-2)[GalNAc(a1-3)]Gal(b1-4)GlcNAc
Procedure, shortened: as §1

[11] = molecular target: Fuc(a1-2)[GalNAc(a1-3)]Gal(b1-4)GlcNAc(b1-3)Gal(b1-4)GlcNAc(b1-3)Gal(b1-4)GlcNAc
Procedure, shortened: as §1

[12] = molecular target: Fuc(a1-2)[GalNAc(a1-3)]Gal(b1-4)[Fuc(a1-3)]GlcNAc
Procedure, shortened: as §1

[13] = molecular target: Fuc(a1-2)[GalNAc(a1-4)]Gal(b1-4)GlcNAc
Procedure, shortened: as §1

[14] = molecular target: Fuc(a1-3)[Gal(b1-4)]GlcNAc6S
Procedure, shortened: as §1

[15] = molecular target: Fuc(a1-3)[Gal3S(b1-4)]GlcNAc
Procedure, shortened: as §1

[16] = molecular target: Fuc(a1-3)[Gal3S(b1-4)]GlcNAc6S
Procedure, shortened: as §1

[17] = molecular target: Gal(a1-3)Gal(b1-4)GlcNAc(b1-2)Man
Procedure, shortened: as §1

[18] = molecular target: Gal(a1-3)Gal(b1-4)[Fuc(a1-3)]GlcNAc(b1-2)Man(a1-3)[Gal(a1-3)Gal(b1-4)[Fuc(a1-3)]GlcNAc(b1-2)Man(a1-6)]Man(b1-4)GlcNAc(b1-4)GlcNAc
Procedure, shortened: as §1

[19] = molecular target: Gal(b1-3)GalNAc(b1-4)Gal(b1-4)Glc
Procedure, shortened: as §1

[20] = molecular target: Gal(b1-3)GlcNAc(b1-2)Man(a1-3)[Gal(b1-3)GlcNAc(b1-2)Man(a1-6)]Man(b1-4)GlcNAc(b1-4)[Fuc(a1-6)]GlcNAc
Procedure, shortened: as §1

[21] = molecular target: Gal(b1-3)GlcNAc(b1-3)Gal(b1-4)GlcNAc(b1-2)[Gal(b1-3)GlcNAc(b1-3)Gal(b1-4)GlcNAc(b1-6)]Man(a1-6)[Gal(b1-3)GlcNAc(b1-3)Gal(b1-4)GlcNAc(b1-2)Man(a1-3)]Man(b1-4)GlcNAc(b1-4)[Fuc(a1-6)]GlcNAc
Procedure, shortened: as §1

[22] = molecular target: Gal(b1-3)[Fuc(a1-4)]GlcNAc(b1-2)Man
Procedure, shortened: as §1

[23] = molecular target: Gal(b1-4)GlcNAc(b1-2)Man(a1-3)[Gal(b1-4)GlcNAc(b1-2)Man(a1-6)][Gal(b1-4)GlcNAc(b1-4)]Man(b1-4)GlcNAc(b1-4)[Fuc(a1-6)]GlcNAc
Procedure, shortened: as §1

[24] = molecular target: Gal(b1-4)GlcNAc(b1-3)Gal(b1-4)GlcNAc(b1-2)[Gal(b1-4)GlcNAc(b1-3)Gal(b1-4)GlcNAc(b1-6)]Man(a1-6)[Gal(b1-4)GlcNAc(b1-3)Gal(b1-4)GlcNAc(b1-2)Man(a1-3)]Man(b1-4)GlcNAc(b1-4)[Fuc(a1-6)]GlcNAc
Procedure, shortened: as §1

[25] = molecular target: Gal(b1-4)GlcNAc(b1-3)Gal(b1-4)GlcNAc(b1-3)Gal(b1-4)GlcNAc(b1-2)[Gal(b1-4)GlcNAc(b1-3)Gal(b1-4)GlcNAc(b1-3)Gal(b1-4)GlcNAc(b1-6)]Man(a1-6)[Gal(b1-4)GlcNAc(b1-3)Gal(b1-4)GlcNAc(b1-3)Gal(b1-4)GlcNAc(b1-2)Man(a1-3)]Man(b1-4)GlcNAc(b1-4)[Fuc(a1-6)]GlcNAc
Procedure, shortened: as §1

[26] = molecular target: Gal(b1-4)GlcNAc(b1-3)Gal(b1-4)GlcNAc(b1-3)Gal(b1-4)GlcNAc(b1-3)Gal(b1-4)GlcNAc(b1-3)Gal(b1-4)GlcNAc(b1-2)Man(a1-3)[Gal(b1-4)GlcNAc(b1-3)Gal(b1-4)GlcNAc(b1-3)Gal(b1-4)GlcNAc(b1-3)Gal(b1-4)GlcNAc(b1-3)Gal(b1-4)GlcNAc(b1-2)Man(a1-6)]Man(b1-4)GlcNAc(b1-4)[Fuc(a1-6)]GlcNAc
Procedure, shortened: as §1

[27] = molecular target: Gal(b1-4)GlcNAc(b1-3)[GlcNAc(b1-6)]Gal(b1-4)GlcNAc
Procedure, shortened: as §1

[28] = molecular target: Gal(b1-4)GlcNAc(b1-6)GalNAc
Procedure, shortened: as §1

Gal3S(b1-4)GlcNAc = molecular target: Gal3S(b1-4)GlcNAc
Procedure, shortened: as §1

B1: OGAN (protein)
chain: MVQKESQATLEERESELSSNPAASAGASLEPPAAPAPGEDNPAGAGGAAVAGAAGGARRFLCGVVEGFYGRPWVMEQRKELFRRLQKWELNTYLYAPKDDYKHRMFWREMYSVEEAEQLMTLISAAREYEIEFIYAISPGLDITFSNPKEVSTLKRKLDQVSQFGCRSFALLFNDIDHNMCAADKEVFSSFAHAQVSITNEIYQYLGEPETFLFCPTEYCGTFCYPNVSQSPYLRTVGEKLLPGIEVLWTGPKVVSKEIPVESIEEVSKIIKRAPVIWDNIHANDYDQKRLFLGPYKGRSTELIPRLKGVLTNPNCEFEANYVAIHTLATWYKSNMNGVRKDVVMTDSEDSTVSIQIKLENEGSDEDIETDVLYSPQMALKLALTEWLQEFGVPHQY
- glycan array binding signal (z-score) [1]: 0.055
- glycan array binding signal (z-score) [2]: -0.047
- glycan array binding signal (z-score) [3]: -0.036
- glycan array binding signal (z-score) [4]: -0.036
- glycan array binding signal (z-score) [5]: 0.263
- glycan array binding signal (z-score) [6]: 0.104
- glycan array binding signal (z-score) [7]: 0.056
- glycan array binding signal (z-score) [8]: 23.3
- glycan array binding signal (z-score) [9]: 7.17
- glycan array binding signal (z-score) [10]: -0.083
- glycan array binding signal (z-score) [11]: -0.044
- glycan array binding signal (z-score) [12]: -0.028
- glycan array binding signal (z-score) [13]: -0.033
- glycan array binding signal (z-score) [14]: -0.052
- glycan array binding signal (z-score) [15]: 0.055
- glycan array binding signal (z-score) [16]: -0.076
- glycan array binding signal (z-score) [17]: -0.037
- glycan array binding signal (z-score) [18]: -0.048
- glycan array binding signal (z-score) [19]: -0.029
- glycan array binding signal (z-score) [20]: -0.064
- glycan array binding signal (z-score) [21]: 0.166
- glycan array binding signal (z-score) [22]: -0.036
- glycan array binding signal (z-score) [23]: -0.086
- glycan array binding signal (z-score) [24]: -0.01
- glycan array binding signal (z-score) [25]: -0.03
- glycan array binding signal (z-score) [26]: -0.001
- glycan array binding signal (z-score) [27]: -0.059
- glycan array binding signal (z-score) [28]: -0.053
- glycan array binding signal (z-score) (Gal3S(b1-4)GlcNAc): -0.067
